Assay results taken from PubChem BioAssay (NCI).
This is part of a sample that, as a whole, favours compounds with a hit. Of some 83,000 tested, about 20% had one in any assay.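 The test compound was applied at a single concentration to cells in 96-well plates for 48 hours, and percent growth was recorded.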 A number with no mark means an inactive call. Active and inactive are the calls of the source. Rule for the calls: active = growth percent below 10; inactive = the rest.

Legend:
Experiment in all cases: NCI-60 one-dose screen, 48 h (100 = growth as untreated, 0 = no growth, -100 = all killed)
SK-MEL-2 melanoma = details: 10 µM unless noted
EKVX NSCLC = details: 10 µM unless noted
SN12C renal = details: 10 µM unless noted
UO-31 renal = details: 10 µM unless noted
TK-10 renal = details: 10 µM unless noted
ACHN renal = details: 10 µM unless noted
CAKI-1 renal = details: 10 µM
A498 renal = details: 10 µM unless noted
CCRF-CEM leukemia = details: 10 µM unless noted
MOLT-4 leukemia = details: 10 µM unless noted
SR leukemia = details: 10 µM unless noted
RPMI-8226 leukemia = details: 10 µM unless noted
OVCAR-8 ovarian = details: 10 µM unless noted
OVCAR-5 ovarian = details: 10 µM unless noted
OVCAR-4 ovarian = details: 10 µM unless noted
IGROV1 ovarian = details: 10 µM unless noted
OVCAR-3 ovarian = details: 10 µM unless noted
HS 578T breast = details: 10 µM unless noted
NCI/ADR-RES ovarian = details: 10 µM unless noted
SK-OV-3 ovarian = details: 10 µM unless noted

Compound	growth (SK-MEL-2 melanoma)	growth (EKVX NSCLC)	growth (SN12C renal)	growth (UO-31 renal)	growth (TK-10 renal)	growth (ACHN renal)	growth (CAKI-1 renal)	growth (A498 renal)	growth (CCRF-CEM leukemia)	growth (MOLT-4 leukemia)	growth (SR leukemia)	growth (RPMI-8226 leukemia)	growth (OVCAR-8 ovarian)	growth (OVCAR-5 ovarian)	growth (OVCAR-4 ovarian)	growth (IGROV1 ovarian)	growth (OVCAR-3 ovarian)	growth (HS 578T breast)	growth (NCI/ADR-RES ovarian)	growth (SK-OV-3 ovarian)
C/C(=C(/C)C1CC1CCN(C(=O)c1ccc([N+](=O)[O-])cc1)S(=O)(=O)c1ccc(C)cc1)C1CCCCC1 (stereo not given)	102%	82.4%	91.8%	92.2%	108%	99%	84.9%	105%	93.6%	80.3%	94.8%	85.7%	97.6%	101%	90.8%	111%	96.2%	102%	94.3%	–
CCC(=O)Nc1ccc(-c2nc(-c3cccc(O)c3)c(-c3ccnc(Br)c3)[nH]2)cc1	65.9%	88.4%	67.4%	69.7%	87.6%	82.8%	65.1%	70.5%	22.4%	39.9%	38.2%	–	51.8%	92.9%	51.1%	85.4%	67.5%	23%	96.5%	93.9%
C#C[C@]1(O)CC[C@H]2[C@@H]3CC=C4c5sc(-c6ccccn6)nc5CC[C@]4(C)[C@H]3CC[C@@]21C	70.7%	77.7%	87.2%	35.8%	104%	75.8%	87.7%	70.6%	37.5%	21.7%	29.3%	–	91.8%	94.2%	98.6%	88.9%	88%	14.4%	89.8%	76.8%
COc1cc(/C=C/C(=O)c2ccc(NC(=O)CSc3nnc(-c4ccc5nc(-c6ccccc6)[nH]c5c4)o3)cc2)cc(OC)c1OC	105%	99%	90.8%	89.4%	137%	101%	105%	84.4%	37.5%	65%	36.8%	30.7%	97.1%	102%	–	97.2%	72.1%	85.5%	100%	116%
COc1ccc(-c2nn(-c3ccccc3)cc2/C=C/C(=O)c2ccc(NC(=O)CCCCCCC(=O)NO)cc2)cc1	109%	97.2%	92.7%	93.7%	107%	111%	81.9%	68.4%	92.5%	70.3%	110%	115%	99.7%	108%	–	96.2%	96.2%	87.2%	97.8%	91.7%
CCOC(=O)c1nn(-c2ccc(C)cc2)c(=O)c2c(N)c(C#N)c(-c3ccc(OC)cc3)cc12	95.1%	84.7%	85.6%	80.5%	125%	93.6%	92%	118%	103%	114%	127%	98.6%	101%	94.3%	101%	80.2%	108%	90.1%	106%	–
CC(=O)Nc1nc2c(s1)C1=CC[C@H]3[C@@H]4CC[C@H](C(C)=O)[C@@]4(C)CC[C@@H]3[C@@]1(C)CC2	56.2%	68.7%	86.4%	65.4%	124%	77.6%	80.3%	74.5%	49%	1.44% (active)	59.4%	–	78.6%	80.6%	80.5%	99.1%	74.8%	33.8%	81.6%	59.9%
Cc1occc1-c1nc2s/c(=C\c3cn(-c4ccccc4)nc3-c3ccccc3)c(=O)n2n1	99.9%	99.4%	89.3%	90.5%	106%	108%	89.2%	92.9%	90.9%	107%	–	99.1%	101%	99.5%	97%	-96.2% (active)	–	105%	97.9%	113%
O=C1/C(=C/c2ccccc2[N+](=O)[O-])Oc2ccc(O)cc21	75%	69.8%	30.9%	21.4%	99.1%	2.35% (active)	48.3%	87.3%	-2.68% (active)	6.41% (active)	2.82% (active)	–	20.7%	38.2%	34.8%	33.5%	-18.9% (active)	53.6%	49%	–
C#C[C@]1(O)CC[C@H]2[C@@H]3CC=C4c5sc(-c6cccc(F)c6)nc5CC[C@]4(C)[C@H]3CC[C@@]21C	91.9%	83.5%	89.6%	82%	121%	85.4%	92.4%	101%	75.1%	53.1%	76.4%	–	96.8%	83.2%	110%	97.2%	102%	68.7%	89.1%	92.7%
O=S(=O)(Nc1cc(Cl)c(F)c(Cl)c1)c1ccc(-c2cnc(C3CC3)o2)cc1	51.9%	47.6%	48.7%	56.8%	72.5%	49.4%	12%	15.5%	20.7%	38%	36%	–	44.5%	48.4%	58.3%	43.5%	15.4%	30.5%	26.8%	72.8%
CC1=C2C(=C[C@@](C)(COS(N)(=O)=O)[C@@H]2O)C(=O)[C@](C)(O)C12CC2	41.2%	94.9%	81.2%	54.6%	95.9%	47.4%	85.8%	55.7%	98.2%	97.3%	102%	–	74.3%	41.4%	80.8%	60.7%	62.6%	104%	63.5%	53.9%
CC(=O)Nc1cccc(-n2cnc3cc(-c4ccc(O)cc4)ccc32)c1	29.2%	56.6%	38.1%	28.1%	72.6%	33%	23.3%	-32.6% (active)	23.6%	21.5%	–	20.3%	28.8%	66.7%	66.4%	41.1%	–	-17.1% (active)	18.5%	32.9%
CCOC(=O)Nc1ccc(-c2nc(-c3cccc(O)c3)c(-c3ccnc(Br)c3)[nH]2)cc1	34.4%	44.2%	44.7%	31.3%	41.9%	36.5%	27.3%	49.4%	22.9%	2.17% (active)	9.74% (active)	–	10.7%	85%	13.6%	33%	14.6%	-2.07% (active)	63.5%	41.2%
COC(=O)Nc1ccc(-c2nc(-c3cccc(O)c3)c(-c3ccnc(Br)c3)[nH]2)cc1	77.8%	68.5%	60.4%	42.9%	73.5%	60.4%	45.6%	73.4%	22.8%	21.5%	32.7%	–	35.6%	92.9%	45.5%	65.7%	50.8%	27.7%	76.1%	79.3%
COC(=O)[C@@]1(C)CC[C@]2(C)CC[C@]3(C)C(=CC(=O)[C@@H]4[C@@]5(C)Cc6c(n(CC#CCN7CCN(C)CC7)c7ccccc67)C(C)(C)[C@@H]5CC[C@]43C)[C@@H]2C1	101%	92.4%	73.5%	65.7%	119%	89.4%	64.7%	112%	48%	16.9%	–	69.5%	93.8%	86.7%	89.7%	89%	–	88.1%	86.5%	122%
